# According to PubChem BioAssay (EPA / NIEHS):
# Several values for one entry are separate records, joined by “and”; a condition that tells them apart may be missing. Equal entries are not always repeated. Records with an inconclusive call do not appear. Some compounds were tested as several samples or in several runs, with calls that do not always agree. Activity calls are given as the source filed them. Rule for the calls: active = hit-call score of the fitted dose curve at least 0.9, where 1 is the maximum; inconclusive = response in the unintended direction; inactive = score below 0.9.
# Assays:
# NCBI gene 100848466 = assay: NVS_NR_bPR: NovaScreen (NVS) Nuclear Receptor Binding Assay for bovine Progextron Receptor (PR) (AID 2283343);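 for AC50: actives lower bound radioligand signal below DMSO meaning displacement of the label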
# In short: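 Bovine uterine membrane preparation; radioligand displacement read by scintillation counting 18 h after dosing. Primary screen single concentration, 25 uM, in duplicate; actives followed up in concentration series. Signal loss versus DMSO baseline.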
# [1] = target: Estrogen receptor (Homo sapiens) (UniProt P03372); assay: NVS_NR_hER: NovaScreen (NVS) Nuclear Receptor Binding Assay for human Estrogen Receptor (ER) (AID 2283348)
# Estrogen receptor (Homo sapiens), sequence (P03372 whole entry, looked up, the tested form may be a part): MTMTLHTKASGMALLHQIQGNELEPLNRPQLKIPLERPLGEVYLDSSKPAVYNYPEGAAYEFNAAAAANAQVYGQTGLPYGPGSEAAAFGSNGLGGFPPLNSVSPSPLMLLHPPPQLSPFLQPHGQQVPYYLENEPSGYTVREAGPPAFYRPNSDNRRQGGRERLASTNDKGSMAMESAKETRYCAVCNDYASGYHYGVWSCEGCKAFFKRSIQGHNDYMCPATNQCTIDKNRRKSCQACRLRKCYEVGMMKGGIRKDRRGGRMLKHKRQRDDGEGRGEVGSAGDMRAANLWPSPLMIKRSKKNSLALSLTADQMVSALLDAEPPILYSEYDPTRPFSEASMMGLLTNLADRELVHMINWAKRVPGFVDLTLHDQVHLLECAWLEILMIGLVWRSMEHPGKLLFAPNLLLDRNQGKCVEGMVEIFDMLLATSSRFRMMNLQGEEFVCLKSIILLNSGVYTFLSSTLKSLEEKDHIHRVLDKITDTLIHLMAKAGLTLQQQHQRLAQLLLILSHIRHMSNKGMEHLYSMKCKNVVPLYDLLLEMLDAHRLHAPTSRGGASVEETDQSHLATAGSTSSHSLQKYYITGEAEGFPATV
# In short: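 Radioligand competitive displacement binding to estrogen receptor from MCF7 extract, cell-free; 18 h after dosing, scintillation read-out. Primary screen in duplicate at 25 uM; actives followed up in concentration series; loss of signal vs DMSO.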
# [2] = target: Estrogen receptor (Homo sapiens) (UniProt P03372); assay: OT_ER_ERaERa_1440: Odyssey Thera (OT) 24-hour HEK293T Protein-Complementation Assay for Estrogen Receptor-alpha/-alpha Homodimer (AID 2283349);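 note: hits raise fluorescence above DMSO for agonists and antagonists alike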
# In short: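 HEK293T cells stably expressing the human ER alpha ligand-binding domain (aa 310-547) as a homodimer PCA were dosed for 24 hours. Fluorescence intensity was read by laser scanning cytometry, and gain of signal was fitted relative to DMSO vehicle.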
# [3] = target: Estrogen receptor (Homo sapiens) (UniProt P03372); assay: OT_ER_ERaERa_0480: Odyssey Thera (OT) 8-hour HEK293T Protein-Complementation Assay for Estrogen Receptor-alpha/-alpha Homodimer (AID 2283351);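 note: rise in fluorescence from reassembled reporter fragments on ERα LBD homodimer in nucleus or whole cell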
# In short: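 The readout is complementation of fragments fused to the human ER alpha ligand-binding domain (aa 310-547), stably expressed in HEK293T cells. After 8 h of exposure, the increase in nuclear/cytoplasmic fluorescence was measured by laser scanning cytometry and fitted relative to DMSO.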
# [4] = target: Estrogen receptor (Homo sapiens) + Estrogen receptor beta (Homo sapiens) (UniProt P03372+Q92731); assay: OT_ER_ERaERb_0480: Odyssey Thera (OT) 8-hour HEK293T Protein-Complementation Assay for Estrogen Receptor-alpha/-beta Heterodimer (AID 2283352)
# Estrogen receptor (Homo sapiens) + Estrogen receptor beta (Homo sapiens), sequence (P03372 whole entry, looked up): as the sequence (P03372 whole entry, looked up, the tested form may be a part) above
# Estrogen receptor (Homo sapiens) + Estrogen receptor beta (Homo sapiens), sequence (Q92731 whole entry, looked up): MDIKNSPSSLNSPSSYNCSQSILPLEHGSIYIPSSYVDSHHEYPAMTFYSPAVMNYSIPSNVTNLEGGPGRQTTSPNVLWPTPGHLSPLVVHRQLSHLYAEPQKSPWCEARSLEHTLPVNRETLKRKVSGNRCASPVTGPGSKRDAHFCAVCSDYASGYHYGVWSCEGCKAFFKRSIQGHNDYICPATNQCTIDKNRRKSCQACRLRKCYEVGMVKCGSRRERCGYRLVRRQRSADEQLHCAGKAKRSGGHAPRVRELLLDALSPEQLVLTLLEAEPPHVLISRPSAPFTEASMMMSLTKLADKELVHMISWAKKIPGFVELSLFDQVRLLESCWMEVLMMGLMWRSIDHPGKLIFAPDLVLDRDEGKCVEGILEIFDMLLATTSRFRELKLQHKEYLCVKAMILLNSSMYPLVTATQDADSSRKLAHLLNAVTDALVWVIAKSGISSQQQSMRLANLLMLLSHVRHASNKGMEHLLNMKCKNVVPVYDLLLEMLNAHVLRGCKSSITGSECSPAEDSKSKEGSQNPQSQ
# In short: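 Compound added to HEK293T cells carrying split-reporter-tagged ER-alpha and ER-beta LBDs, incubated 8 hours, then imaged by laser scanning cytometer. Signal rise in nucleus, or nucleus and cytoplasm, over vehicle was fitted in the positive direction.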
# [5] = target: Estrogen receptor beta (Homo sapiens) (UniProt Q92731); assay: OT_ER_ERbERb_0480: Odyssey Thera (OT) 8-hour HEK293T Protein-Complementation Assay for Estrogen Receptor-beta/-beta Homodimer (AID 2283357);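 note: active means signal gain over DMSO baseline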
# Estrogen receptor beta (Homo sapiens), sequence (Q92731 whole entry, looked up, the tested form may be a part): as the sequence (Q92731 whole entry, looked up) above
# In short: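 Fluorescence intensity, nuclear for agonists and nuclear plus cytoplasmic for antagonists, was quantified by laser scanning cytometry versus vehicle after 8 h treatment. The cells were HEK293T stably carrying ER beta LBD fragment-complementation partners.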
# [6] = target: human Constitutive Androstane Receptor (CAR), NR1I3 (gene 9970) (UniProt Q14994); assay: NVS_NR_hCAR_Antagonist: NovaScreen (NVS) Nuclear Receptor Binding Assay for human Constitutive Androstane Receptor Antagonism (CAR) (AID 2283344)
# human Constitutive Androstane Receptor (CAR), NR1I3 (gene 9970), sequence (Q14994 whole entry, looked up): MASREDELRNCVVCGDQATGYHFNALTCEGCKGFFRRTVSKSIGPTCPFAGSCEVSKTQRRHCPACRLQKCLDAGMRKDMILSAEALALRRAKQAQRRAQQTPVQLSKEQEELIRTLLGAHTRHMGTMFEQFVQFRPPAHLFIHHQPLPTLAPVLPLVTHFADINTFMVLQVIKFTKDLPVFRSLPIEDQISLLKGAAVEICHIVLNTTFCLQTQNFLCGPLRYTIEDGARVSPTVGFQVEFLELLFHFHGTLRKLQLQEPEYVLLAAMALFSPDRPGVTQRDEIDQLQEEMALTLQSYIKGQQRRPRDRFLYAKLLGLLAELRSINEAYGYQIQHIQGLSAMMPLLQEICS
# In short: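 Cell-free TR-FRET binding read 1 h after dosing, antagonist mode; loss of signal versus DMSO baseline. Primary screen in duplicate at a single 25 uM; actives retested in concentration series.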
# [7] = target: Bile acid receptor (Homo sapiens) (UniProt Q96RI1); assay: NVS_NR_hFXR_Antagonist: NovaScreen (NVS) Nuclear Receptor Binding Assay for human Farnesoid X Receptor Antagonism (FXR) (AID 2283350)
# Bile acid receptor (Homo sapiens), sequence (Q96RI1 whole entry, looked up): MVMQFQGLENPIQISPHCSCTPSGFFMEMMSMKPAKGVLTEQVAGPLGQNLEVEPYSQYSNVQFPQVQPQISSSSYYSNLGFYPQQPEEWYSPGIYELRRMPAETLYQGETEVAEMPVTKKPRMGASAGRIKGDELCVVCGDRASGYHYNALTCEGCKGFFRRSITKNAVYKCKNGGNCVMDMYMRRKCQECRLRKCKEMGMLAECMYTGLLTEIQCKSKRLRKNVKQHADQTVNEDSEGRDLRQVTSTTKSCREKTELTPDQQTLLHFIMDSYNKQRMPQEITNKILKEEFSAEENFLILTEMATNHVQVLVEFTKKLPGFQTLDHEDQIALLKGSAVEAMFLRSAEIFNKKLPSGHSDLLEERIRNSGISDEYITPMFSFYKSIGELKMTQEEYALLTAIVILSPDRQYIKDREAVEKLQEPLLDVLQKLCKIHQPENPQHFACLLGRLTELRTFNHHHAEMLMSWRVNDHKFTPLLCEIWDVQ
# In short: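 Cell-free TR-FRET ligand-binding read-out on human FXR (NR1H4) in antagonist mode, measured 1 h after dosing. Primary screen in duplicate at 25 uM, actives retested in concentration series; signal loss scored versus DMSO.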
# [8] = tested on: guinea pig Histamine Receptor (H2), gene 100729734; assay: NVS_GPCR_gH2: NovaScreen (NVS) G Protein-Coupled Receptor Assay for guinea pig Histamine Receptor (H2) (AID 2283342)
# In short: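 Radioligand displacement on guinea pig striatal membranes, 1 h after dosing, filter-based scintillation counting; loss of signal versus DMSO. Single-point screen at 25 uM in duplicate, then concentration-response up to 50 uM.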
# [9] = target: chimpanzee Androgen Receptor (AR), AR (gene 747460) (UniProt O97775); assay: NVS_NR_cAR: NovaScreen (NVS) Nuclear Receptor Binding Assay for chimpanzee Androgen Receptor (AR) (AID 2283346);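 note: radioligand displacement from AR measured by scintillation counting in a cell-free assay; a loss of bound radioligand signal versus DMSO counts as binding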
# chimpanzee Androgen Receptor (AR), AR (gene 747460), sequence (O97775 whole entry, looked up): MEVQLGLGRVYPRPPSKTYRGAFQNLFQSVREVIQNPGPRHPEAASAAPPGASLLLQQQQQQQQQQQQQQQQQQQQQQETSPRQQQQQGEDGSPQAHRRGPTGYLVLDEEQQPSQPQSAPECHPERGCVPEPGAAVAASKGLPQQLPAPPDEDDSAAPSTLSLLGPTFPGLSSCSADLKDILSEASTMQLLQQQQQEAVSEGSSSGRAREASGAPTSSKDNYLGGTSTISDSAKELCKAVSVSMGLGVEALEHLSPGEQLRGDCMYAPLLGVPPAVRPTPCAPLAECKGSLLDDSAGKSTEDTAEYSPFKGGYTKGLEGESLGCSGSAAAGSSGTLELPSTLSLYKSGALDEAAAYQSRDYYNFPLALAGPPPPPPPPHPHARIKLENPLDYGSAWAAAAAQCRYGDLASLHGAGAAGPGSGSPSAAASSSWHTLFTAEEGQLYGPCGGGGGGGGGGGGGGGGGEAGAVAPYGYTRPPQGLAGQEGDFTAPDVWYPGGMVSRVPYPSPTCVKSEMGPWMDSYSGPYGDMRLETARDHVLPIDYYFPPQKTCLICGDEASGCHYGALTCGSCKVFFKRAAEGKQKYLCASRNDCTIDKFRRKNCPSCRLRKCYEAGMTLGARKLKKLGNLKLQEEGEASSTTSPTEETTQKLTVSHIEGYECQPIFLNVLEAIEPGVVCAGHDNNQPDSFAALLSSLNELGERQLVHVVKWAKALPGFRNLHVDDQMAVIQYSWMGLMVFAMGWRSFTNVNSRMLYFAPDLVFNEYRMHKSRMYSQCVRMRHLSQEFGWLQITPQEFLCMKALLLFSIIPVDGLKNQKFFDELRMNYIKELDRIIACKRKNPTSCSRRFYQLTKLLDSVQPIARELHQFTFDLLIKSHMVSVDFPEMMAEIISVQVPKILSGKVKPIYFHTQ
# In short: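 Radioligand binding to chimpanzee AR expressed in Sf9/Sf21 cells, cell-free, measured 72 h after dosing by lysate-based scintillation counting. Loss of signal vs DMSO; initial duplicate screen at 25 uM, actives retested in concentration series.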
# [10] = target: Androgen Receptor/SRC-1 Co-activator, AR (gene 367) (UniProt P10275); assay: OT_AR_ARSRC1_0960: Odyssey Thera (OT) 16-hour HEK293T Protein-Complementation Assay for Androgen Receptor/SRC-1 Co-activator (AID 2283353);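 note: actives raise the signal above DMSO so potency reflects increased AR and SRC-1 complex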
# In short: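 HEK293T cells stably expressing AR and SRC-1 fused to Venus YFP fragments, imaged 16 h after dosing. Nuclear/cytoplasmic fluorescence ratio at 488 nm from at least 400 cells per image; gain of signal relative to DMSO.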
# [11] = target: Androgen Receptor/SRC-1 Co-activator, AR (gene 367) (UniProt P10275); assay: OT_AR_ARSRC1_0480: Odyssey Thera (OT) 8-hour HEK293T Protein-Complementation Assay for Androgen Receptor/SRC-1 Co-activator (AID 2283354);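 note: hits raise the complementation signal above DMSO so AC50 marks enhancers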
# In short: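 HEK293T cells stably expressing AR and SRC-1 fused to Venus YFP fragments, imaged 8 h after dosing. Complementation fluorescence scored as nuclear/cytoplasmic ratio at 488 nm in at least 400 cells per image; gain fitted versus DMSO.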
# [12] = target: Retinoic acid receptor alpha (Homo sapiens) (UniProt P10276); assay: NVS_NR_hRAR_Antagonist: NovaScreen (NVS) Nuclear Receptor Binding Assay for human Retinoic Acid Alpha Receptor Antagonism (RAR) (AID 2283358)
# Retinoic acid receptor alpha (Homo sapiens), sequence (P10276 whole entry, looked up): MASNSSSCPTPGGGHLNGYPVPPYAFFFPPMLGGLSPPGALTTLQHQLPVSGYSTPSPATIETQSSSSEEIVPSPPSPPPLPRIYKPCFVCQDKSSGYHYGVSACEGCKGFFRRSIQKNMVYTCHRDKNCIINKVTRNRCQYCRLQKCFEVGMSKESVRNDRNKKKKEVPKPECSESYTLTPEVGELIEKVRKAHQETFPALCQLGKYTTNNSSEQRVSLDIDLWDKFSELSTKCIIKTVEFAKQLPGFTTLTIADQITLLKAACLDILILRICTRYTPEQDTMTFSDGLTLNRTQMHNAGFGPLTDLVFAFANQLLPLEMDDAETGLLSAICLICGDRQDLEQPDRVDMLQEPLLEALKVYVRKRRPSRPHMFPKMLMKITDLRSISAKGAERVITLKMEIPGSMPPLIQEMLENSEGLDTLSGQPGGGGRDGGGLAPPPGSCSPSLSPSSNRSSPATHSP
# In short: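 Cell-free TR-FRET binding assay with extracted human RARalpha in antagonist mode, read 2 h after dosing. Loss of signal was fitted relative to DMSO; the primary screen used 25 uM in duplicate, with concentration series on follow-up.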
# [13] = target: rat Glutamate, MK-801 Agonist Site (GluNMDA_MK801), Grin1 (gene 24408) (UniProt P35439); assay: NVS_LGIC_rGluNMDA_MK801_Agonist: NovaScreen (NVS) Ligand-Gated Ion Channel Assay for rat Glutamate, MK-801 Agonist Site (GluNMDA_MK801) (AID 2283340)
# In short: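 Radioligand binding at MK-801 site in rat forebrain membranes, 1.5 h incubation, filter-based scintillation counting. Initially 25 uM in duplicate; actives then run in concentration-response up to 50 uM, fitted for gain of signal versus DMSO.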
# [14] = target: rat Glycine Receptor, Strychnine-sensitive (GlyRStrySens), Glra1 (gene 25674) (UniProt P07727); assay: NVS_LGIC_rGlyRStrySens: NovaScreen (NVS) Ligand-Gated Ion Channel Assay for rat Glycine Receptor, Strychnine-sensitive (GlyRStrySens) (AID 2283341)
# In short: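 Radioligand displacement on rat spinal cord membranes, 1 hr, filter scintillation read-out. Single-concentration duplicate screen at 25 uM; chemicals meeting threshold (e.g., 30% inhibition) rerun in concentration-response up to 50 uM. Loss of binding fitted versus DMSO.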
# [15] = target: rat Gamma-Aminobutyric Acid Type A Receptor BDZ, alpha 6 site (GABARa6), Gabra6 (gene 29708) (UniProt P30191); assay: NVS_LGIC_rGABARa6: NovaScreen (NVS) Ligand-Gated Ion Channel Assay for rat Gamma-Aminobutyric Acid Type A Receptor BDZ, alpha 6 site (GABARa6) (AID 2283339)
# In short: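 Rat cerebellar membranes; radioligand binding, filtration and scintillation counting, read 1 h after dosing. Single-concentration duplicate screen at 25 uM, then concentration-response up to 50 uM for actives; loss of signal fitted versus DMSO baseline.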
# [16] = target: Bile acid receptor (Homo sapiens) (UniProt Q96RI1); assay: NVS_NR_hFXR_Agonist: NovaScreen (NVS) Nuclear Receptor Binding Assay for human Farnesoid X Receptor Agonism (FXR) (AID 2283347)
# In short: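 Cell-free TR-FRET binding assay with extracted human FXR protein, agonist format, read 1 h after dosing. Primary screen at 25 uM single concentration in duplicate, actives retested in concentration series; gain of signal versus DMSO.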
# [17] = target: rat Mineralocorticoid Receptor (MR), Nr3c2 (gene 25672) (UniProt P22199); assay: NVS_NR_rMR: NovaScreen (NVS) Nuclear Receptor Binding Assay for rat Mineralocorticoid Receptor (MR) (AID 2283355)
# In short: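 Cell-free radioligand binding to mineralocorticoid receptor from adrenalectomized rat brain supernatant, scintillation counting after 24 h. Primary screen in duplicate at 25 uM; actives retested in concentration series. Loss of specific binding versus DMSO.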
# [18] = target: bovine Gamma-Aminobutyric Acid Type A Receptor Agonist (GABAR Agonist), GABRA1 (gene 780973) (UniProt P08219); assay: NVS_LGIC_bGABAR_Agonist: NovaScreen (NVS) Ligand-Gated Ion Channel Assay for bovine Gamma-Aminobutyric Acid Type A Receptor Agonist (GABAR Agonist) (AID 2283338)
# In short: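 Radioligand binding to bovine cerebellar membranes in agonist format, read by filter-based scintillation counting after 1 h. Primary screen in duplicate at 25 uM, with actives followed in concentration series. Gain of signal versus DMSO.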
# [19] = target: human Peroxisome Proliferator-activated Receptor alpha (PPARa), PPARA (gene 5465) (UniProt Q07869); assay: NVS_NR_hPPARa: NovaScreen (NVS) Nuclear Receptor Binding Assay for human Peroxisome Proliferator-activated Receptor alpha (PPARa) (AID 2283359);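 note: activity means loss of TR-FRET signal versus DMSO baseline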
# human Peroxisome Proliferator-activated Receptor alpha (PPARa), PPARA (gene 5465), sequence (Q07869 whole entry, looked up): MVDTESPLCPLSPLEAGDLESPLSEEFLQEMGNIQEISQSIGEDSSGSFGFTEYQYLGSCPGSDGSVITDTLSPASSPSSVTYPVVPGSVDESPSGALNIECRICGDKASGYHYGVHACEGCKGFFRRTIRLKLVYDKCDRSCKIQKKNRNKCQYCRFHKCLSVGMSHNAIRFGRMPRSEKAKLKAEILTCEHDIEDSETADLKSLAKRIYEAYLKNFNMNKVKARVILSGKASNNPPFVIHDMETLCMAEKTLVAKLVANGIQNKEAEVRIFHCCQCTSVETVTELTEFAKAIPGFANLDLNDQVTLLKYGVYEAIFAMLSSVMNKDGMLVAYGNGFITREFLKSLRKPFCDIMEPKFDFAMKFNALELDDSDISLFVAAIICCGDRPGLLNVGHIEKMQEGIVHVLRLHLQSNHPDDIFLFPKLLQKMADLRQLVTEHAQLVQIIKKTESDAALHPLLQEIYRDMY
# In short: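 Cell-free TR-FRET binding assay with extracted PPARα protein, read 1 h after dosing. Primary screen in duplicate at 25 uM, with actives retested in concentration series. Loss of signal versus DMSO.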
compound,measurement,setting,value
COP(=S)(OC)Oc1ccc(SC)c(C)c1,AC50,NCBI gene 100848466,16.3 µM (active)
same,outcome,[1],inactive
same,outcome,[2],inactive
same,outcome,[3],inactive
same,outcome,[4],inactive
same,outcome,[5],inactive
CN1CSC(=S)N(C)C1,outcome,[6],inactive
same,outcome,[1],inactive
same,outcome,[2],inactive
same,AC50,[7],9.27 µM (active)
same,outcome,[3],inactive
same,outcome,[5],inactive
CCOCN(C(=O)CCl)c1c(C)cccc1CC,outcome,[8],inactive
same,AC50,[6],13.9 µM (active)
same,AC50,[9],15.5 µM (active)
same,outcome,[2],inactive
same,outcome,[3],inactive
N#Cc1c(Cl)c(Cl)c(Cl)c(C#N)c1Cl,outcome,NCBI gene 100848466,inactive
same,outcome,[6],inactive
same,outcome,[9],inactive
same,outcome,[2],inactive
same,outcome,[7],inactive
same,outcome,[3],inactive
same,outcome,[5],inactive
O=[N+]([O-])c1c(Cl)c(Cl)c(Cl)c(Cl)c1Cl,outcome,NCBI gene 100848466,inactive
same,outcome,[6],inactive
same,outcome,[2],inactive
same,outcome,[3],inactive
same,outcome,[4],inactive
same,outcome,[10],inactive
same,outcome,[11],inactive
same,outcome,[5],inactive
same,outcome,[12],inactive
CC[C@H](C)[C@H]1O[C@]2(C=C[C@@H]1C)C[C@@H]1C[C@@H](C/C=C(\C)[C@@H](O[C@H]3C[C@H](OC)[C@@H](O[C@H]4C[C@H](OC)[C@@H](O)[C@H](C)O4)[C@H](C)O3)[C@@H](C)/C=C/C=C3\CO[C@@H]4[C@H](O)C(C)=C[C@@H](C(=O)O1)[C@]34O)O2 (tested in a mixture with another compound),outcome,[13],inactive
same,AC50,[14],0.494 µM (active)
same,AC50,NCBI gene 100848466,6.14 µM (active)
same,AC50,[6],10.1 µM (active)
same,AC50,[9],5.41 µM (active)
same,outcome,[2],inactive
same,outcome,[3],inactive
same,AC50,[12],12.2 µM (active)
O=C(Nc1ccccc1)Nc1cnns1,AC50,[15],3.68 µM (active)
same,outcome,[2],inactive
same,outcome,[3],inactive
same,outcome,[5],inactive
Oc1cc(Cl)ccc1Oc1ccc(Cl)cc1Cl,outcome,NCBI gene 100848466,inactive
same,AC50,[9],12.4 µM (active) and 15.3 µM (active) and 12.2 µM (active)
same,outcome,[16],inactive
same,outcome,[17],inactive
same,outcome,[5],inactive
COP(=S)(OC)Oc1ccc([N+](=O)[O-])cc1,AC50,NCBI gene 100848466,7.33 µM (active)
same,outcome,[6],inactive
same,AC50,[9],14.6 µM (active)
same,outcome,[7],inactive
same,outcome,[3],inactive
same,outcome,[4],inactive
same,outcome,[5],inactive
O=S(=O)(O)C(F)(F)C(F)(F)C(F)(F)C(F)(F)C(F)(F)C(F)(F)C(F)(F)C(F)(F)F,outcome,[18],inactive
same,AC50,NCBI gene 100848466,25 µM (active) [middle of 5 runs]
same,AC50,[9],5.81 µM (active)
same,AC50,[19],11.2 µM (active)
same,outcome,[19],inactive
